Dicer processing = human Dicer pre-microRNA cleavage inhibition | Q9UPY3 | cat-ELCCA pre-miR-21 Dicer processing, chemiluminescence; active compounds read high | z-score at 25 µM | 6% of 47,000 active; in the data active means z-score above about 3, passing the limit was not always enough;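 further: plate controls were vehicle for no effect and no enzyme for full effect; higher signal means more uncleaved substrate so more Dicer inhibition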
Target sequence (Q9UPY3 whole entry, looked up): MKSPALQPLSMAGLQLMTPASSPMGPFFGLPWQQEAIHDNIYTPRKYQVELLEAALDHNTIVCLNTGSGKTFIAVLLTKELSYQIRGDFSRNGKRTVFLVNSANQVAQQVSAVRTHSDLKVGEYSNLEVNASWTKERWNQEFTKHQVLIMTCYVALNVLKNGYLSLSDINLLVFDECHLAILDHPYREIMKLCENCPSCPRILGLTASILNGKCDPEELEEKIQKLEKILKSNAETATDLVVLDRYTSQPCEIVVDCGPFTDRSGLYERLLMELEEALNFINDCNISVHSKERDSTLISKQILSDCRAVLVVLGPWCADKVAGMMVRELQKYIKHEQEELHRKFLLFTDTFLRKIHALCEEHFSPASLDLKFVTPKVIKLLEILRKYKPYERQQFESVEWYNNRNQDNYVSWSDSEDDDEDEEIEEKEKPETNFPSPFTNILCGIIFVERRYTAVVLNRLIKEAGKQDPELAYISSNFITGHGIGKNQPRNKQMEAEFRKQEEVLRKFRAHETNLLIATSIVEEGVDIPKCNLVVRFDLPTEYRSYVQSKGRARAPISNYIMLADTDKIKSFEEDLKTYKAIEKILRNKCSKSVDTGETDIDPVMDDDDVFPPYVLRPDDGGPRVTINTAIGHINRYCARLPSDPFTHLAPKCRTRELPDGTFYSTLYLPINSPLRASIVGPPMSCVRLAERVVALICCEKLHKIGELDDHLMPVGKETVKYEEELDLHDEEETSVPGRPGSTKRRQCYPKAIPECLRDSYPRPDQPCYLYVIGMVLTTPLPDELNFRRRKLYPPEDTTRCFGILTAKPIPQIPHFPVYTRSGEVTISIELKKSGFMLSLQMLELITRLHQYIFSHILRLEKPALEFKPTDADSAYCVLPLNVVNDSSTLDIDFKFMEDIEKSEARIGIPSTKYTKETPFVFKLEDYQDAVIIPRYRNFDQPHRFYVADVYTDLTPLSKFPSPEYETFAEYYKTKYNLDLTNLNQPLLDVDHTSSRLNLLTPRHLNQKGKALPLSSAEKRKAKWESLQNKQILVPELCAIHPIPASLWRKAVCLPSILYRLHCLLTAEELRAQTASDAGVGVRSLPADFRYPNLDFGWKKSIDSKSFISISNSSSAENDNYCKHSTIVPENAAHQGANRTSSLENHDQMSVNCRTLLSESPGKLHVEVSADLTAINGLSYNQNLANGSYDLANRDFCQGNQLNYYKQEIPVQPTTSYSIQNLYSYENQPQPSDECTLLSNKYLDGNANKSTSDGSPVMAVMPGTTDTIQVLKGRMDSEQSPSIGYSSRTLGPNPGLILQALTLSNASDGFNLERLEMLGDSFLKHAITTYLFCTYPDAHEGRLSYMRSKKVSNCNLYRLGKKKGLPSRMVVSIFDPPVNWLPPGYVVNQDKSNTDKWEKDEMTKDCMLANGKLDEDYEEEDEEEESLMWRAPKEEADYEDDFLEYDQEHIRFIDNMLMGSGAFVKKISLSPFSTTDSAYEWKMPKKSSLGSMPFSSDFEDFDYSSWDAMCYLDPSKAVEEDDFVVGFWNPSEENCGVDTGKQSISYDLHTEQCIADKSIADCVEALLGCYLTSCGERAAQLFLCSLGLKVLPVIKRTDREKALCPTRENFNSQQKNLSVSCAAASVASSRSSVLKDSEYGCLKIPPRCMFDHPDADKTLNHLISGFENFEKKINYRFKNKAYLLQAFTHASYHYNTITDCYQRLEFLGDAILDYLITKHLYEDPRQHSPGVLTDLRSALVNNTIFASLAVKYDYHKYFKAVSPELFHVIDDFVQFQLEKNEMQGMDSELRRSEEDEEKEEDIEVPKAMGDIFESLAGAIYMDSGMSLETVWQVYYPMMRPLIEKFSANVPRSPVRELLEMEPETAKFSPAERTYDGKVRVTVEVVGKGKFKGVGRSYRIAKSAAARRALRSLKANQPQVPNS
Numbers without * were called inactive. The full list was thinned out, with hits kept by preference.

SMILES	Dicer processing
N#Cc1c(Cl)cccc1NC1CCSC1 (stereo not drawn)	-0.1
COc1cccc(N2CCn3c2nc2c3c(=O)n(CC(=O)O)c(=O)n2C)c1	1.48
COc1ccc(/C=C2/C(=O)Nc3ccccc32)cc1	-0.18
CN(C)CCCNC(=O)c1cc2ccccc2[nH]1	0.92
O=C(Nc1ccc(N2CCOCC2)cc1)c1ccc(Oc2cc(Cl)cc(Cl)c2)o1	0.52
O=c1c2ccccc2cnn1-c1ccc2ccccc2c1	-1.25
Cc1cc(NNC(=O)c2ccccc2Cl)nc2c1c(C)nn2C	-0.63
O=C(Nc1cccc2cccnc12)c1ccco1	-2.82
CCOC(=O)[C@@H](N)CCSC	3
O=C(Nc1sccc1-n1cccc1)NC1Cc2ccccc2C1	-1.07
CCOc1nc2c(c(-c3ccc(F)cc3)c1C#N)Cc1ccccc1-2	0.45
COc1ccc(C2SCCN2S(=O)(=O)c2cccc(C)c2)cc1 (stereo not drawn)	6.16*
Cc1ccc(S(C)(=O)=NC(=O)CSc2ccc(C(F)(F)F)cn2)cc1 (stereo not drawn)	0.03
CN(C)c1ccc(/C=C2\C(=O)Nc3ccccc32)cc1	-1.35
Nc1nc(SCc2ccc(Cl)cc2)n[nH]1	0.27
O=S(=O)(NCCc1ccccn1)c1ccc2c(c1)OCCCO2	0.54
C=C(CC(=O)N1CCOCC1)C(=O)N1CCOCC1	-0.74
CCCSc1nc(N2CCCC2)c2c(c1C#N)CC(C)(C)OC2	3.56*
Cc1[nH]nc(-c2cccs2)c1C(=O)NN	5
COc1ccc(-c2c(N)n[nH]c2C)cc1OC	4.93*
O=C(OCCN1CCCCC1)c1cccs1	3.7*
C=CCN(c1ccccc1C1=N/C(=C\c2ccc(C)cc2)C(=O)O1)S(=O)(=O)c1ccc(Cl)cc1	-0.86
CCCCNC(=O)NNC(=O)c1cccn1-c1ccc(F)cc1	0.99
CCCN(CCC)S(=O)(=O)c1cccc(-c2cn3cccc(C)c3n2)c1	0.04
CC1SC(c2cccnc2)N(c2ccc(Cl)cc2)C1=O (stereo not drawn)	6.33
SMILES	Dicer processing
COC(=O)c1cccc(C(=O)OC)n1	-0.58
COc1ccccc1NC(=O)N1c2ccccc2Sc2ccccc21	3.15*
Cc1ccc2c(c1)C(=O)C(=O)N2CCOc1ccc(Br)cc1	0.93
CC(=O)NC1CCN(C(=S)Nc2ccc(Cl)cc2C)CC1	-0.09
CSC(=NC(C)(C)CO)Nc1c(C)cccc1C	4.75*
COc1ccc(C2CC(C(F)(F)F)n3nc(C(=O)NC4CCCCC4)c(Cl)c3N2)cc1OC (stereo not drawn)	0.9
Cn1cnnc1SCC(=O)Nc1ccc(F)cc1F	4.73*
CCCN1C(=O)C2(/C(=C(/O)c3ccc(C)cc3)C(=O)C(=O)N2CCN(C)C)c2ccccc21 (stereo not drawn)	0.22
O=C1c2cccc3cccc(c23)C(=O)N1CCCCO	1.35
CN(C)/C=N/c1nc2c(s1)CCc1ccccc1-2	-4.65
COc1cc2c(cc1OC)CN(C(=O)CSc1nnc3ccccn13)CC2	-0.05
CCCOC(=O)C1=C(C)NC2=C(C(=O)CC(C)(C)C2)C1c1ccccc1OCCC (stereo not drawn)	4.75
Cn1c(=O)c2c(nc(N/N=C/c3ccccn3)n2C)n(C)c1=O	-0.18
O=C(Nc1ccc(N2CCOCC2)cc1)c1cc2cc(Cl)ccc2[nH]1	4*
Cc1oc2cc(O)ccc2c(=O)c1-c1ccc2c(c1)OCCO2	5.49*
COc1ccc(-c2noc(-c3ccc(OC)c(OC)c3)n2)cc1OC	-0.23
Cc1ccc(S(=O)(=O)OC2=C(C#N)CCN(S(=O)(=O)c3ccc(Cl)cc3)c3cc(Cl)ccc32)cc1	-0.89
O=C(NCc1ccc(F)cc1)c1cc2n(n1)C(C(F)(F)F)CC(c1ccco1)N2 (stereo not drawn)	2.59
O=C(O)CNC(=O)CCCCC(=O)NCC(=O)O	0.82
Cc1ccc(C(C)C)c(OCC(O)Cn2cnc3ccccc32)c1 (stereo not drawn)	0.02
CC(C)c1ccc(NC2(C(N)=O)CCCCC2)cc1	-0.27
Cc1nc(C)c(-c2ccn(C(=O)c3ccc(Cl)cc3)n2)o1	-0.5
C[n+]1cn(CC(O)COc2cccc(Cl)c2)c2ccccc21 (stereo not drawn)	-0.35
O=C(/C=C(/CC(=O)c1ccccc1)c1ccccc1)c1ccc(F)cc1	0.71
O=C1CC(c2ccccc2)Sc2nc(-c3cccc4ccccc34)nn21 (stereo not drawn)	0.94
SMILES	Dicer processing
Cc1nc(/N=C/NO)c(Br)cc1Br	2.43
CCOC(=O)N1CCc2c(sc3ncn(CC(C)=O)c(=O)c23)C1	-1.09
CC1=C(C(=O)Nc2ccccn2)C(c2ccc(Br)cc2)C2=C(CC(C)(C)CC2=O)N1 (stereo not drawn)	4.09*
CCOCCOC(=O)C1=C(C)NC2=C(C(=O)CC(c3ccccc3)C2)C1c1cccc2ccccc12 (stereo not drawn)	5.19*
O=C(NCC1CC1)Nc1ccc2c(c1)CCO2	1.04
COc1ccc(C(=O)NNS(=O)(=O)c2ccc(-c3ccccn3)s2)cc1OC1CCCC1	-1.46
Cc1ccc(Cl)cc1N1C(=O)CCC(C)(C)C1=O	3.29*
Cc1cc2nc(NC3=NCN(Cc4ccco4)CN3)nc(C)c2cc1C	2.98
COC(=O)CSc1nc(-c2ccccc2)c2cc(Cl)ccc2n1	-1.64
CCOC(=O)c1sc(=S)n(-c2ccc(OC)cc2)c1N	2.19
COc1ccccc1Oc1c(NS(=O)(=O)c2ccc(C(C)(C)C)cc2)nc(-c2ncccn2)nc1OCCO	17.6*
NC(=O)c1c(NC(=O)COc2ccccc2Br)sc2c1CCCC2	2.5
COC(=O)CSC1=C(C#N)C(c2ccc(C)cc2)CC(=O)N1 (stereo not drawn)	0.65
CCOC(=O)C1=C(C)NC2=C(C(=O)CC(C)(C)C2)C1c1ccccc1F (stereo not drawn)	-0.1
O=C(O)CCSc1nnc(COc2ccccc2)o1	-0.24
N/C(CC(=O)Nc1cc(Cl)cc(Cl)c1)=N\O	-2.29
Cc1ccc(C(=O)COC(=O)c2ccc3nc(C)c(C)nc3c2)cc1	-0.11
O=C(c1ccco1)c1cn(CCOc2ccc(Cl)cc2)c2ccccc12	-0.39
CCN1C(=O)C2(/C(=C(/O)c3ccc(OC)c(C)c3)C(=O)C(=O)N2CCCN(C)C)c2ccccc21 (stereo not drawn)	-0.67
Cc1onc(-c2ccccc2)c1C(=O)n1cccc1	-0.05
Fc1ccc(NCc2cccnc2)cc1	3.2*
COc1ccc(OC)c(CN2CCN(C3CCCCC3)CC2)c1	3.13*
Cc1nc(S(=O)(=O)NCc2ccc3c(c2)CCO3)cn1C	-0.41
C[n+]1c2ccccc2nc2ccc(NC3CCCCC3N)cc21 (stereo not drawn)	-3.62
Cc1ccc2nc(NC3=NCN(CC4CCCO4)CN3)nc(C)c2c1 (stereo not drawn)	2.09
SMILES	Dicer processing
COc1ccc(C2C3C(=O)N(c4ccc(F)cc4)C(=O)C3ON2c2ccccc2)cc1 (stereo not drawn)	0.49
N#C/C(=C\c1ccc(O)cc1)C(N)=S	-0.52
ClC1=C(CN2CCCCC2)CSc2ccc(Cl)cc21	0.59
O=C(NCC1CCCO1)C1Sc2nnc(-c3ccccc3)n2NC1c1ccc(Cl)cc1 (stereo not drawn)	1.67
Cn1nc2sc3ccccc3n2c(=O)c1=O	-1.49
Cc1cc(OCOc2ccc(Cl)c(C)c2)ccc1Cl	-1.33

Screens as filed in PubChem.
